Screens from PubChem BioAssay.
FMDV antiviral = foot and mouth disease virus antiviral activity; AID 1159524; FMDV antiviral cell-based qHTS; Potency, µM (highest dose often 57.9 µM), hits mostly inhibitors; 410,000 compounds, 1.2% hits; calls by dose curve; tested in HEK293T cells; further: read-out not given here; nearly all actives have a fitted effect of over 45% in size
Shiga inhibitor = inhibitors of Shiga toxin in Vero cells. Vero cells, Shiga toxin protein synthesis inhibition reporter. inhibition, % at 38.7 µM. 290,000 compounds, 9.2% hits; in the data active means inhibition mostly above about 28%, no sharp cut-off; inactive means mostly below about 43%
Sm TGR block = inhibitors of Schistosoma mansoni thioredoxin glutathione reductase; Q962Y6; purified TGR, DTNB reduction, TNB absorbance 405 nm; Potency, µM (series often up to 114 µM), usual class: inhibitors; 360,000 compounds, 3% hits; AID 485364; active means well fitted inhibition curve with a large enough effect; inconclusive means small, poorly fitted or top-dose-only effect; inactive means no such curve, though single readings can be large or run the other way; further: nearly all actives have a fitted effect of over 60% in size
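Kinetic colorimetric format: TGR-catalysed, NADPH-driven DTNB reduction monitored via TNB absorbance. Enzyme dispensed at 20 nM; compound exposure 15 min at room temperature before reaction start.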
Cycloheximide cs = counter-screen hit for Shiga toxin inhibitors, cycloheximide | max response, % | 300,000 compounds, 12% hits | cell reporter, cycloheximide protein synthesis inhibition counterscreen | AID 2314; in the data active means max response mostly above about 13%, no sharp cut-off; inactive means mostly below about 14%; further: read at 38.3 µM for the half of the compounds with a filed dose
Each line names hits and unclear results; the compound was inactive in the other large screens. Only some compounds are listed: those with a hit (about 12% of all), similar ones and a draw of the others.

COC(=O)c1ccc(Cl)c(NC(=O)C2CCN(S(=O)(=O)Cc3ccccc3)CC2)c1	none (no result: Shiga inhibitor, Cycloheximide cs)
COc1cccc(-c2ccc3ncnc(NCc4cccc(F)c4)c3c2)c1	none (no result: FMDV antiviral, Shiga inhibitor, Cycloheximide cs)
OC1(c2ccc(OC(F)F)cc2)CSC(=Nc2cccnc2)N1Cc1ccco1 (stereo not given)	FMDV antiviral 8.91µM
CC(=O)N1CCC(=NNC(=O)c2cccs2)CC1	Shiga inhibitor active, Cycloheximide cs 55
Nc1ccc(N=Nc2ccccc2)cc1	Shiga inhibitor 69, Cycloheximide cs 41
N#Cc1ccc(NC(=O)c2cc(-c3cccs3)on2)cc1	none
O=C(CCl)Nc1cc(SCC(O)CO)cc([N+](=O)[O-])c1 (stereo not given)	FMDV antiviral 14µM (no result: Sm TGR block)
O=Cc1ccccc1-n1cccn1	Cycloheximide cs 31
CCC(CC)C(=O)Nc1ccc([N+](=O)[O-])cn1	none
Cc1ccc(C(=O)Nc2cccc(C(=O)O)c2)cc1	FMDV antiviral 2µM, Shiga inhibitor 71.0, Cycloheximide cs 41.8
Fc1cccc(NCc2cn3ccccc3n2)c1	Shiga inhibitor 126, Cycloheximide cs 51
Clc1ccc(Cn2ncc3c(N4CCCC4)ncnc32)cc1	none
CCN(Cc1ccccc1)Cc1c(O)ccc2c(=O)c(-c3ccccc3Cl)coc12	none (no result: Shiga inhibitor, Cycloheximide cs)
CC(C)c1ccc(/C=C2\SC(=O)N(CC(=O)NC3CCS(=O)(=O)C3)C2=O)cc1 (stereo not given)	Shiga inhibitor 76.0, Cycloheximide cs 35.9
CCOc1ccc(CCNC(=O)Cn2ncc3c([nH]c4ccccc43)c2=O)cc1OCC	none (no result: Shiga inhibitor, Cycloheximide cs)
CCC1OC23CCCCC2C(C#N)(C(=N)O3)C1(C#N)C#N (stereo not given)	FMDV antiviral 14µM, Sm TGR block inconclusive
COc1ccc(C(C#N)N2CCC(c3ccccc3)=N2)cc1 (stereo not given)	Shiga inhibitor 43, Sm TGR block inconclusive, Cycloheximide cs 21
Cc1nn(Cc2c(F)c(F)c(F)c(F)c2F)c(C)c1NC(=O)c1ccc(COc2ccccc2Cl)cc1	none
CN1C(=O)Cc2cc(S(=O)(=O)CCC(=O)N3CCN(c4ccc(Cl)cc4)CC3)ccc21	Sm TGR block inconclusive (no result: Shiga inhibitor, Cycloheximide cs)
COc1ccc(N=Nc2c(C)[nH]c3ccccc23)cc1	none (no result: Shiga inhibitor, Sm TGR block, Cycloheximide cs)
COc1ccc(-c2cc(C(=O)N3CCCC(C(F)(F)F)C3)c3ccccc3n2)cc1 (stereo not given)	none (no result: Shiga inhibitor, Cycloheximide cs)
Cc1ccc(NC(=O)c2oc3ccc(S(=O)(=O)N4CCC5(CC4)OCCO5)cc3c2C)c(C)c1	FMDV antiviral inconclusive (no result: Shiga inhibitor, Cycloheximide cs)
Cc1noc(/C=C/c2cccs2)c1S(=O)(=O)N1CCC(C(=O)NCc2ccccc2Cl)CC1	none (no result: Shiga inhibitor, Cycloheximide cs)
Cc1ccc2scc(N3CCc4ccccc4C3)c(=O)c2c1	none (no result: Shiga inhibitor, Cycloheximide cs)
Cc1onc(-c2ccccc2Cl)c1C(=O)O/N=C(\N)c1cccc([N+](=O)[O-])c1	none (no result: Shiga inhibitor, Sm TGR block, Cycloheximide cs)
CCNc1nc(SCC(=O)OC)nc(N2CCOCC2)n1	none
Cc1ccc(NC(=O)c2ccc3c(O)c(S(=O)(=O)c4ccc(Cl)cc4)c(=O)[nH]c3c2)cc1	none (no result: Shiga inhibitor, Cycloheximide cs)
CC1(C(=O)N2CCC(CC3CC(c4ccc(Cl)cc4)=NO3)(C(=O)NCC3CCCCC3)CC2)CC1 (stereo not given)	none
Fc1cccc(CSc2nc(NCCc3ccccc3)c3ccccc3n2)c1	none (no result: Shiga inhibitor, Cycloheximide cs)
CC(C)c1ccc(C(=O)NCCCN2CCOCC2)cc1	Cycloheximide cs 37.1
CN(C)c1ccc(/C=C/c2cc[n+](C)c3ccccc23)cc1	FMDV antiviral 8.9µM, Cycloheximide cs 27 (no result: Sm TGR block)
COc1cc(CNc2nc3c(C)cc(C)cc3s2)ccc1O	Shiga inhibitor 48, Cycloheximide cs 25
COC(=O)c1[nH]c2cc(C)ccc2c1NC(=O)CN1CCCc2ccccc21	Cycloheximide cs 48
O=[N+]([O-])c1cccc(NC(=S)N2CCc3ccccc32)c1	Shiga inhibitor 58, Cycloheximide cs 32
O=C(CN(c1cccc(C(F)(F)F)c1)S(=O)(=O)c1ccc(Cl)c([N+](=O)[O-])c1)NCc1ccccc1	none
CCOc1ccccc1NC(=O)Cn1nc(-c2ccco2)ccc1=O	Sm TGR block 16µM
Cc1ccc(NC(=O)NCCCN2CCCC2=O)cc1	Cycloheximide cs 14
Cc1ccc(CN2CCC(CO)(CC3CCCCO3)CC2)o1 (stereo not given)	Sm TGR block 44.7µM
CCOC(=O)c1ccc(NC(=O)Nc2ncc(Cl)cc2Cl)cc1	Sm TGR block 40µM, Cycloheximide cs 17 (no result: FMDV antiviral)
CC(=O)c1cccc(NC(=O)c2c(-c3ccccc3)c(-c3ccccc3)nn(C)c2=O)c1	none (no result: Shiga inhibitor, Cycloheximide cs)
Cc1nnc(SCC(=O)c2ccc(Cl)cc2)s1	Shiga inhibitor 87, Cycloheximide cs 43
O=C(CC1C(=O)NCCN1Cc1ccccn1)NCCc1ccccc1F (stereo not given)	Shiga inhibitor 36, Sm TGR block inconclusive
CCC(=O)N1c2ccccc2CC1C(=O)NCc1ccccc1Cl (stereo not given)	none (no result: Shiga inhibitor, Cycloheximide cs)
Cc1cccn2c(=O)c(/C=C(\C#N)C(=O)NC3CCS(=O)(=O)C3)c(Oc3ccccc3Cl)nc12 (stereo not given)	FMDV antiviral 20µM
O=C(O)c1cccc(N2C(=O)/C(=C/c3ccc([N+](=O)[O-])cc3)C=C2c2ccccc2)c1	FMDV antiviral 13µM, Shiga inhibitor 38, Sm TGR block 25µM, Cycloheximide cs 23
CCNC(=O)COc1ccc(/C=N/NC(=O)c2cccnc2)cc1OC	none
COc1cccc(CN(C)C(=O)c2ccc(COc3ccc(Cl)cc3)cc2)c1OC	Shiga inhibitor 86.8, Cycloheximide cs 67.0
COc1ccccc1CNC(=O)c1cc2ccc3ccc(C)[nH]c3c2n1	none (no result: Shiga inhibitor, Cycloheximide cs)
CCC(C)NC(=O)c1ccc(NS(=O)(=O)c2ccc3[nH]c(=O)[nH]c3c2)cc1 (stereo not given)	Shiga inhibitor 13
CC1(C)CC(=O)C(C(c2ccc(F)cc2)C2C(=O)CC(C)(C)CC2=O)C(=O)C1	Sm TGR block 45µM
CCOC(=O)N1CCC(N2C(=O)c3ccccc3C2Nc2ccc3c(c2)OCCO3)CC1 (stereo not given)	Shiga inhibitor 127.8, Cycloheximide cs 161.5
C/C(=N\Nc1nccnc1Cl)c1ccc(O)c(C)c1	Cycloheximide cs 28 (no result: Shiga inhibitor)
CC(C)C(=O)NC(=S)Nc1ccc(S(=O)(=O)N(C)Cc2ccccc2)cc1	none
COC(=O)C(NC(C)=O)(Nc1sc2c(c1C(N)=O)CCCC2)C(F)(F)F (stereo not given)	Sm TGR block inconclusive (no result: FMDV antiviral)
Cc1cccc(CS(=O)(=O)c2ncc(Cl)c(C(=O)NCc3ccc4c(c3)OCO4)n2)c1	FMDV antiviral 32µM, Sm TGR block 6.3µM
CC1(C)Cc2c(c(-c3ccco3)nc3sc4c(NCCCO)ncnc4c23)CO1	FMDV antiviral inconclusive, Sm TGR block 2µM
COC(=O)c1cccnc1NC(=S)NNC(=O)c1ccccc1	none
CN1CCN(NC(=O)Nc2cc(Cl)cc(Cl)c2)CC1	FMDV antiviral inconclusive
Cc1[nH]nc2c1C(c1ccco1)C(C#N)=C(N)O2 (stereo not given)	none
O=C(O)CCN1C(=O)c2ccccc2C1=O	none
COc1ccc(-c2cc3ccc(O)c(CN4CCC(C)CC4)c3oc2=O)cc1	none (no result: Shiga inhibitor, Cycloheximide cs)
Cc1nc(-c2ccc(NC(=O)CC(C)C)cc2)cs1	Shiga inhibitor active, Cycloheximide cs 38
Cc1nn(Cc2ccccc2)c(C)c1CCC(=O)O	none
Cc1ccc2[nH]c(-c3cccc(N)c3)cc2c1	Shiga inhibitor 97, Cycloheximide cs 30
O=C(NC1C(=O)NNC1c1ccccc1)c1ccc(F)cc1 (stereo not given)	Shiga inhibitor 88, Cycloheximide cs 29
Cc1ccc(CNC(=O)C2CCCN(c3ncnc4onc(-c5ccc(F)cc5)c34)C2)cc1 (stereo not given)	none (no result: Shiga inhibitor, Cycloheximide cs)
O=C(NC1CCCC1)c1ccc2c(=O)n(Cc3ccccc3)c(SCc3ccccc3F)nc2c1	none (no result: Shiga inhibitor, Cycloheximide cs)
CN(C(=O)c1ccc(-c2nn(C)c(=O)c3ccccc23)cc1)C1CCCCC1	FMDV antiviral 22.4µM
CN(Cc1ccccc1)Cc1c(O)ccc2ccccc12	Sm TGR block 0.89µM
CCOC(=O)C1CCCN(C2CC(=O)N(c3ccc(C)cc3)C2=O)C1 (stereo not given)	Sm TGR block inconclusive (no result: FMDV antiviral)
C=CCN(c1ccc(C(=O)Nc2ccc(C)c(C)c2)cc1)S(C)(=O)=O	FMDV antiviral inconclusive, Cycloheximide cs 19
